Measured values as given in the supplement of paper PMC6555819.

Experiments:
Test in all cases: PBM binding z-score (relative to random genomic background probes); higher = stronger binding; sequences stand for … in GC…GCGATTGACAGCGTAGAATGAAGG
[1] = test system: FXR:RXRa (NR concentration 270 nM, RXRa partner concentration 90 nM)
How it was run: (§1)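 Probes were double-stranded and carried 34-nt variable regions with direct-repeat seeds, single-nucleotide variants, half-site ablations and random human genomic background sequences, printed on custom Agilent 4×180K protein-binding microarrays. Arrays were incubated 1 h with ligand-free nuclear receptor dimers in PBS pH 7.4, 2% milk, 0.02% Triton X-100, 1 mM DTT, 0.2 mg/mL BSA and 0.4 mg/ml salmon testes DNA. Antibodies against each partner (one per run) detected binding, and scanned fluorescence was regression-normalized. Binding z-scores use the random background probes as reference.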

[2] = test system: LXRa:RXRa (NR concentration 270 nM, RXRa partner concentration 90 nM)
How it was run: as §1

[3] = test system: LXRa homodimer (NR concentration 270 nM)
How it was run: as §1

[4] = test system: LXRb:RXRa (NR concentration 270 nM, RXRa partner concentration 90 nM)
How it was run: as §1

[5] = test system: LXRb homodimer (NR concentration 270 nM)
How it was run: as §1

[6] = test system: PPARa:RXRa (NR concentration 270 nM, RXRa partner concentration 90 nM)
How it was run: as §1

[7] = test system: PPARg:RXRa (NR concentration 180 nM, RXRa partner concentration 90 nM)
How it was run: as §1

[8] = test system: PPARg:RXRa 270nM:90nM, anti-RXR (NR concentration 270 nM, RXRa partner concentration 90 nM)
How it was run: as §1

[9] = test system: PPARg:RXRa 30nM:10nM, anti-RXR (NR concentration 30 nM, RXRa partner concentration 10 nM)
How it was run: as §1

[10] = test system: PPARg:RXRa 90nM:30nM, anti-RXR (NR concentration 90 nM, RXRa partner concentration 30 nM)
How it was run: as §1

[11] = test system: PPARg:RXRa DBDmut IVT, anti-RXR (DBD mutation: RXRa K156A/R161A, NR concentration 270 nM, RXRa partner concentration 90 nM)
How it was run: as §1

[12] = test system: PPARg:RXRa IVT, anti-PPARg (NR concentration 270 nM, RXRa partner concentration 90 nM)
How it was run: as §1

[13] = test system: PPARg DBDmut:RXRa IVT, anti-PPARg (DBD mutation: PPARg1 K132A/R137A, NR concentration 270 nM, RXRa partner concentration 90 nM)
How it was run: as §1

[14] = test system: PPARg DBDmut IVT, anti-PPARg (DBD mutation: PPARg1 K132A/R137A, NR concentration 270 nM)
How it was run: as §1

[15] = test system: PPARg homodimer (NR concentration 180 nM)
How it was run: as §1

[16] = test system: PXR:RXRa (NR concentration 270 nM, RXRa partner concentration 90 nM)
How it was run: as §1

[17] = test system: PXR homodimer (NR concentration 270 nM)
How it was run: as §1

[18] = test system: RARa:RXR (NR concentration 270 nM, RXRa partner concentration 90 nM)
How it was run: as §1

[19] = test system: RARa homodimer (NR concentration 270 nM)
How it was run: as §1

[20] = test system: RARb:RXRa (NR concentration 270 nM, RXRa partner concentration 90 nM)
How it was run: as §1

Row | Sequence | PBM binding z-score [1] | PBM binding z-score [2] | PBM binding z-score [3] | PBM binding z-score [4] | PBM binding z-score [5] | PBM binding z-score [6] | PBM binding z-score [7] | PBM binding z-score [8] | PBM binding z-score [9] | PBM binding z-score [10] | PBM binding z-score [11] | PBM binding z-score [12] | PBM binding z-score [13] | PBM binding z-score [14] | PBM binding z-score [15] | PBM binding z-score [16] | PBM binding z-score [17] | PBM binding z-score [18] | PBM binding z-score [19] | PBM binding z-score [20]
1 | TCGAGTAGGTTAGTCGGGGCATTCGGCCAACATA | -0.18 | -0.185 | -0.523 | 0.162 | -0.854 | 0.505 | -0.197 | 0.72 | 0.731 | 0.597 | 1.74 | 2.04 | -1.62 | -1.17 | 0.0341 | 0.113 | 0.177 | 0.065 | -0.901 | 0.58
2 | CCGACTGGGGCAAAGGTTACAATACTCAGTACGA | 1.77 | 1.65 | 0.0321 | 2.42 | -0.618 | 5.62 | 12.1 | 9.57 | 11.1 | 11.3 | 4.99 | 6.06 | 0.209 | 0.0744 | 1.56 | 2.63 | -0.0818 | 4.23 | 0.27 | 2.55
3 | CCTACTGGGGCAGAAAGGTTACCATACCATCCGG | 0.253 | 0.567 | 0.201 | 0.837 | -0.839 | 2.14 | 2.05 | 2.74 | 0.989 | 2.22 | 3 | 4 | 0.246 | -0.987 | 1.63 | 0.791 | -0.188 | 1.85 | 0.396 | 1.87
4 | ATATATAGGTTAGCTGGGGTCATTCAGACTAGGC | 4.53 | 6.18 | 3.51 | 5.39 | 2.03 | 5.2 | 5.62 | 5.43 | 2.62 | 4.79 | 6.82 | 5.96 | 2.35 | 1.71 | 2.62 | 6.52 | 3.94 | 5.27 | 2.07 | 3.21
5 | CCTGCTAGGTCAATTGTCAGCTAAAGCAGCTCGC | 2.8 | 2 | 0.111 | 1.6 | 0.259 | 2.77 | 1.83 | 2.46 | -0.128 | 1.54 | 4.15 | 3.14 | -0.356 | -0.703 | 0.436 | 0.762 | -0.49 | 1.34 | -0.799 | 3.53
6 | ATATGTAGGTTAAGGGTCATTCATGTTGGTTCGC | 5.05 | 4.86 | 3.12 | 4.48 | 1.33 | 6.66 | 11.6 | 9.59 | 9.79 | 10.5 | 7.75 | 8.04 | 2.47 | 1.44 | 3.15 | 4.77 | 1.38 | 5.63 | 2.15 | 3.6
7 | GCTGCTATGTCAACTGATGGTCAGCTAAAGCTCG | -0.296 | -0.497 | -0.849 | -0.37 | -0.729 | -0.283 | -0.143 | -0.387 | -0.655 | -0.456 | 0.616 | -0.0594 | -1.42 | -1.27 | -1.18 | -0.32 | -0.913 | -0.149 | -1.19 | 0.753
